The list is not random: actives were taken first. Their share in the collection is about 6.9%.
SW480 rereplic: DNA re-replication induction in SW480 cells; 340,000 compounds, 1.8% hits; SW480 DNA re-replication, Hoechst DNA content imaging, 48 h; Potency, µM (series often up to 46.1 µM), most hits filed as activators; AID 624297; also: nearly all actives have a fitted effect of over 55% in size
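Image-based DNA-content assay: after two days of treatment, nuclei were labelled with the DNA dye Hoechst and imaged, and hits were compounds raising the count of nuclei showing high fluorescence intensity.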
KB-V1 MDR tox: KB-V1 MDR subline cytotoxicity; KB-V1 MDR cells viability, CellTiter-Glo, 72 h; Potency, µM (top dose mostly 46.1 µM), usual class: cytotoxic; 400,000 compounds, 3.4% hits; AID 1347076; also: nearly all actives have a fitted effect of over 60% in size
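Cytotoxicity toward P-gp-expressing KB-V1 cells was determined as loss of CellTiter-Glo luminescence after 72 h at 37 degrees C. Compounds were tested in quantitative HTS format across a concentration range, with curves fitted to normalized data.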
KB-3-1 cytotox: kills parental KB-3-1 adenocarcinoma cells. KB-3-1 viability, CellTiter-Glo ATP luminescence, 72 h. Potency, µM (titrated, usually from 46.1 µM), usual class: cytotoxic. 400,000 compounds, 1.4% hits. AID 1347075; also: nearly all actives have a fitted effect of over 60% in size
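Cells are dispensed, compounds pinned in, plates held at 37 °C for 72 h, then CellTiter-Glo is added and luminescence read after 10 minutes. Cell line: parental KB-3-1 in phenol-red-free DMEM, 10% FBS.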
MCF10A rereplic: induces DNA re-replication in MCF 10a normal breast cells; AID 624296; Potency, µM (highest dose often 46.1 µM), hits mostly activators; MCF 10A DNA re-replication, Hoechst nuclear intensity, 48 h; 350,000 compounds, 2.9% hits; also: nearly all actives have a fitted effect of over 50% in size
Giardia killer: Giardia lamblia killing; Giardia lamblia trophozoite viability; 340,000 compounds, 0.15% hits; activity change, % at 7.66 µM, hits read low; AID 540267; in the data active = activity change below about -80%; inconclusive = between about -30% and that limit;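 also: parasites exposed to compound for two days anaerobically before the ATP read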
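Giardia trophozoites, 100 cells per well, were exposed to compounds for 48 hrs at 37 deg C under anaerobic conditions; viability was then read as ATP content by bioluminescence after 15-30 min at room temperature.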
S-ASM inh: human S-ASM enzyme inhibition. 340,000 compounds, 0.006% hits. AID 504937. placental ASM, HMU-PC fluorogenic substrate, 60 min. Potency, µM (top dose mostly 57.5 µM), actives largely listed as inhibitors. P17405
Target sequence (P17405 47-631 limits assumed): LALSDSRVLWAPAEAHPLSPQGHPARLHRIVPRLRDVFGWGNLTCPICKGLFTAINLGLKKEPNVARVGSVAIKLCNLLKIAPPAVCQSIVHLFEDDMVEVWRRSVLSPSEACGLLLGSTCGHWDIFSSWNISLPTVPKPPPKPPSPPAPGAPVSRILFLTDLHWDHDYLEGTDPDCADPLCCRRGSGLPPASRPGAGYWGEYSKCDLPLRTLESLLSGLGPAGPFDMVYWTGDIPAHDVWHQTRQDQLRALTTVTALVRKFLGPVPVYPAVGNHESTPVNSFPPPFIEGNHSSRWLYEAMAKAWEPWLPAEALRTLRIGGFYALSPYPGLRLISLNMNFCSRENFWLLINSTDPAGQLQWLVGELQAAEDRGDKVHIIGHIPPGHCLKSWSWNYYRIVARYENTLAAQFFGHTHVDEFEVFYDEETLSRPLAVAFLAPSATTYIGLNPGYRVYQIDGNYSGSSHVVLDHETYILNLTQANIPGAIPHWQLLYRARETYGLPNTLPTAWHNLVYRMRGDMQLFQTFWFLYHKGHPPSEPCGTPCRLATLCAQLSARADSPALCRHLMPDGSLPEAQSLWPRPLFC
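Steps: dispense placental human ASM, pin compound, wait 10 min at room temperature, add HMU-PC0 substrate at 9 uM final, incubate 60 min at 37 °C, add stop solution raising pH to 10, read fluorescence.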
Numbers stand for hits; n = inactive; u = inconclusive; x = no result shown; ! = not confirmed by another sample; [ ] = dose if it differs, or a comment. Unless noted, calls follow the shape of the dose curve; as a rule, active = well fitted curve in the direction sought with a large enough effect; inconclusive = small, poorly fitted or top-dose-only effect, or another doubt; inactive = no such curve, though single readings can be large; an effect the other way counts as inactive or inconclusive.

SMILES	SW480 rereplic	KB-V1 MDR tox	KB-3-1 cytotox	MCF10A rereplic	Giardia killer	S-ASM inh
Clc1nnc2ccc(-c3ccccc3)nn12	n	16µM	23µM	n	n	n
CCn1cc(S(=O)(=O)c2ccccc2)c(=O)c2cc(F)c(N3CCCC3)cc21	x	n	n	x	x	x
COc1ccc(-c2noc(-c3ccc(NCc4ccco4)c([N+](=O)[O-])c3)n2)cc1	x	n	n	x	x	x
CCc1ccc2oc(-c3ccc(C)c(NC(=O)COc4ccc(Cl)cc4)c3)nc2c1	x	n	n	x	x	x
COc1ccc(CCN2C(=O)c3oc4ccc(F)cc4c(=O)c3C2c2ccc(C(C)(C)C)cc2)cc1 (centres undefined)	x	n	n	x	x	x
Oc1ccccc1C1=NN(c2ccccc2)C(c2ccc(F)cc2)C1 (centres undefined)	u	n	n	u	n	n
O=C(c1ccc(N2CCN(C(=O)c3ccc(F)c(F)c3)CC2)cc1)c1cccc(F)c1	n	u	u	u	n	n
O=C(CSc1nnc(C2COc3ccccc3O2)o1)N1CCN(c2ccccc2)CC1 (centres undefined)	n	u	n	n	n	n
CCOc1ccccc1NS(=O)(=O)c1ccc(-c2cnc(C3CC3)o2)cc1	u	u	0.291µM	u	n	n
Cc1cc(Cl)ccc1C(=O)C1CCCN(C(=O)c2cscn2)C1 (centres undefined)	n	n	n	n	n	n
COC(=O)C1CCN(c2ccc([N+](=O)[O-])cc2[N+](=O)[O-])CC1	n	16µM	n	n	n	n
COc1cc2c(cc1OC)/C(=C/c1ccc(N(C)C)cc1)C=C2	x	u	n	x	x	x
CC(=O)c1ccc(OCCCC(=O)Nc2cccc(S(=O)(=O)N(C)C)c2)cc1	n	13µM	u	n	n	n
NC(=O)c1c(NC(=O)C(=O)N2CCOCC2)sc2c1CCC2	n	n	n	n	n	n
COc1cc(/C=C/C(=O)c2ccc3c(c2)OCO3)cc(OC)c1OC	n	21µM	u	n	n	n
Cc1ccc(C)c(Cn2c(-c3cccs3)nc3ccccc32)c1	x	n	n	x	x	x
COc1cccc(NC(=O)CSc2nnc3scc(-c4ccc(Cl)cc4)n23)c1	x	n	n	x	x	x
COc1ccc(SC[C@H](C)CN2CC[C@H](C(C)(C)C)CCC2=O)cc1	n	14.6µM!	u	u	u	n
CCOC(=O)CNC(=O)Cn1nc(N2CCN(c3ccccc3)CC2)ccc1=O	x	n	n	x	x	x
Cc1ccc(C(C(=O)NC2CCCC2)N(C(=O)CCC(=O)Nc2cc(C)on2)c2ccccc2)cc1 (centres undefined)	n	n	n	n	n	n
O=C(Cn1ncc(Cl)c(Cl)c1=O)N1CCN(Cc2ccccc2)CC1	n	n	u	4.1µM	n	n
Cc1ccc(C(=O)Nc2ncc3c(Cl)cccc3n2)cc1	u	18µM	u	n	u	n
CCOc1ccccc1OCC(=O)Nc1nnc(COC)s1	n	18µM	n	n	n	n
CC(=O)Nc1ccc(C2=NN(c3ccccc3)C(c3ccccc3)C2)cc1 (centres undefined)	u	u	u	u	n	n
Cc1cnc([N+](=O)[O-])n1CCOC(=O)c1cccc(F)c1	n	n	u	n	-80.7	n
SMILES	SW480 rereplic	KB-V1 MDR tox	KB-3-1 cytotox	MCF10A rereplic	Giardia killer	S-ASM inh
Cc1nn(CCCC(=O)NCCc2ccccc2)c(C)c1[N+](=O)[O-]	n	n	n	n	n	n
CCOc1ccc(NC(=O)Cn2cc(C(=O)c3ccc(F)cc3)c(=O)c3cc4c(cc32)OCCO4)cc1	x	n	n	x	x	x
Cc1cccc(NC(=O)c2cn(-c3ccccc3)nc2-c2ccccc2)c1C	x	u	n	x	x	x
CCOc1ccc(S(=O)(=O)Nc2nc3ccccc3nc2N2CCN(C)CC2)cc1	n	n	n	n	n	n
CCN(CCNC(=O)C1CCCN(Cc2nc(-c3ccc(OC)cc3)oc2C)C1)c1ccccc1 (centres undefined)	u	u	u	u	n	n
CCC(C)c1ccc(NC(=O)Nc2cnccn2)cc1 (centres undefined)	3.3µM	u	3.3µM	5.8µM	n	n
O=C(CCN1CCN(Cc2ccccc2)CC1)Nc1ccc(OCc2ccccc2)cc1	n	2.59µM	u	u	n	n
COc1cc(/C=C(\C#N)C(=O)NC2CCCCC2C)ccc1OS(=O)(=O)c1ccc(C)cc1 (centres undefined)	u	n	u	18µM	n	n
CC1=NN(c2ccccc2)C(=O)/C1=C/N(C)C	n	n	n	n	n	n
CCCCCCCCCCOC(=O)Cn1c(COc2ccccc2)[n+](C)c2ccccc21	n	n	n	u	n	u
Cc1cccc[n+]1CCCCCCCCCC[n+]1ccccc1C	n	n	1.46µM	n	n	n
COc1ccc(-c2nc(-c3ccccn3)ncc2S(C)(=O)=O)cc1	n	n	u	n	n	n
O=C(c1c(Cl)nc2sccn12)N1CCN(c2cccc(Cl)c2)CC1	2.9µM	u	1.6µM	4.1µM	n	n
Cc1cc(NC(=O)NC(=O)c2ccccc2NC(=O)CN(C)C)ccc1Oc1ncc(Br)cn1	6.51µM	2.06µM	2.91µM	14.6µM	n	n
O=C(CCN1C(=O)/C(=C/c2cccs2)SC1=S)N1CCCCC1	23µM	u	u	u	n	u
CCOC(=O)c1sc2nc(CC(=O)OC)nc(NCc3ccco3)c2c1C	n	3.26µM	n	n	n	n
CCC1(c2ccc(F)cc2)NC(=O)N(CC(=O)Nc2ccc(N3CCCCC3)cc2)C1=O (centres undefined)	n	23.1µM	n	n	u	n
CCc1c(C)sc(NC(=O)c2cc(CC(C)C)on2)c1C#N	n	n	n	n	n	n
COC(=O)[C@]12CCCCC=C1N(CCc1ccc(OC)c(OC)c1)C(=O)[C@H](CC(=O)NCc1cccc3ccccc13)C2	x	21µM	n	x	x	x
COc1ccc(NC(=O)C2Cc3c(-c4cccc(F)c4)ccnc3O2)cc1OC (centres undefined)	x	u	n	x	x	x
Cc1ccc2c(C)c(C)c(=O)n(C)c2c1	n	15µM	n	n	n	n
COc1ccc(C(=O)NCCNc2nc3c(C)cccc3cc2C#N)cc1OC	2.6µM	n	u	0.58µM	n	n
CC1(C)CC(=O)C2=C(C1)OC(N)=C(C#N)C2C1CC=CCC1 (centres undefined)	n	16µM	n	n	n	n
CCCNC(=O)C1CCN(c2ccc(S(=O)(=O)N3CCOCC3)cc2Cl)CC1	n	u	n	n	n	n

Screens from PubChem.
